NS1 inh = blocks influenza NS1 protein function; Potency, µM (titrated, usually from 46.1 µM); hit rate 0.4% among 270,000; AID 2326; calls by dose curve; also: actives are rising curves; nearly all actives have a fitted effect of over 50% in size
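A cell-based growth assay was used: compounds that relieve NS1-induced slow growth of budding yeast raise OD600. Assay medium was yeast nitrogen base with ammonium sulphate and -URA supplement, pH 6.0, with 2% galactose.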
Shiga inhibitor = Shiga toxin inhibition. Vero cells, Shiga toxin protein synthesis inhibition reporter. hit rate 9.2% among 290,000. inhibition, % at 38.7 µM; in the data active = inhibition mostly above about 28%, no sharp cut-off; inactive = mostly below about 43%
AmpC inh no detg = AmpC beta-lactamase inhibition without detergent | hit rate 0.52% among 330,000 | AID 485341 | P00811 | Potency, µM (doses to about 57.1 µM), usual class: inhibitors | AmpC nitrocefin hydrolysis, absorbance 480 nm, 0.0001% Triton; also: nearly all actives have a fitted effect of over 20% in size
Target sequence (P00811 whole entry, looked up): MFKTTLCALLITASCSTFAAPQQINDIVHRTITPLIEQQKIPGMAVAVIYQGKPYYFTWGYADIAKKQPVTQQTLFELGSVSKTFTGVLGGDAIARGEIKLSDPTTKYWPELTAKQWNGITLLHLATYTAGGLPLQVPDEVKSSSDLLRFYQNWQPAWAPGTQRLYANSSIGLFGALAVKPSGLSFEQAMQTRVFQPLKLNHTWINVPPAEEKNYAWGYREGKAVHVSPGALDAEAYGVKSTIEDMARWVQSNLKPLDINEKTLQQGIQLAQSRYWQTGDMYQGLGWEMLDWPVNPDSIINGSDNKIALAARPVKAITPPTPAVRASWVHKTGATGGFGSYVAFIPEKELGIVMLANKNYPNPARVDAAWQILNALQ
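AmpC (5.3 nM in the dispensed reagent) in 20 mM phosphate pH 7.0 with 0.01% (detergent screen) or 0.0001% Triton X-100 was preincubated with compounds for 15 min at room temperature. Nitrocefin was then added from an 800 uM solution, and hydrolysis was followed at 480 nm.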
CHX counter = counter-screen hit for Shiga toxin inhibitors, cycloheximide; cell reporter, cycloheximide protein synthesis inhibition counterscreen; max response, %; hit rate 12% among 300,000; in the data active = max response mostly above about 13%, no sharp cut-off; inactive = mostly below about 14%; also: read at 38.3 µM for the half of the compounds with a filed dose
AmpC inh detg = AmpC beta-lactamase inhibition with detergent present. Potency, µM (doses to about 114 µM), actives largely listed as inhibitors. P00811. hit rate 0.041% among 370,000. AmpC hydrolysis of nitrocefin, absorbance 480 nm, 0.01% Triton; also: nearly all actives have a fitted effect of over 25% in size
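20 mM phosphate pH 7.0 + 0.01% (detergent screen) or 0.0001% Triton X-100; 5.3 nM AmpC reagent; cpd preinc 15 min RT; nitrocefin (800 uM stock) to start; A480 q20 s × 4 min; Activity was normalised to no-enzyme and no-compound control wells.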
Of the large screens only hits and unclear results are named; the others gave an inactive call. The entries come from a sample that favours hits as a whole. Unless noted, calls follow the shape of the dose curve; as a rule, active = well fitted curve in the direction sought with a large enough effect; inconclusive = small, poorly fitted or top-dose-only effect, or another doubt; inactive = no such curve, though single readings can be large; an effect the other way counts as inactive or inconclusive.

CC(C)c1nnc(NC(=O)c2cccnc2)s1	CHX counter 31
CCOC(=O)N1CCN(C(=O)c2noc(C(C)C)c2[N+](=O)[O-])CC1	none
CNC(=S)N/N=C/c1cn(CCOc2ccccc2OC)c2ccccc12	AmpC inh detg inconclusive
Clc1ccc(-c2nc(Cc3ccccc3)no2)cc1	CHX counter 31
N#Cc1ccccc1Cn1cc(/C=N/Nc2ccc([N+](=O)[O-])cn2)c2ccccc21	AmpC inh detg inconclusive (no result: NS1 inh)
Cc1[nH]c2ccccc2c1C(=O)C(=O)N1CCCc2ccccc21	Shiga inhibitor 63.7, CHX counter 50.1
CC(C(=O)Nc1ccc(S(=O)(=O)N2CCCCC2)cc1)N1CCN(c2ccccn2)CC1 (stereo not drawn)	none
COCCNC(=O)c1cc2sc3ccccc3c2s1	Shiga inhibitor 89, CHX counter 58, AmpC inh detg inconclusive
CC(C)CCOc1ncnc2c1sc1nc3c(cc12)CSC(C)(C)C3	CHX counter 15
Cc1cc(NC(=O)Nc2cccs2)no1	CHX counter 16.0
Cc1nn(C)c2c1c(C(F)(F)F)cc(=O)n2Cc1ccc(Br)cc1F	none (no result: NS1 inh, Shiga inhibitor, AmpC inh no detg, CHX counter)
Cn1sc(NC(=O)c2ccc(Cl)cc2)nc1=O	CHX counter 14
Cc1nn(Cc2ccccc2)c(Cl)c1/C=C/C(=O)OCC(=O)N1CCCC1=O	none
CCCN1CCC(=O)N([C@H](CSc2ccc(C)cc2)c2ccccc2)CC1	Shiga inhibitor 46, CHX counter 23
CCOC(=O)N1CCN(Cc2nc3cc([N+](=O)[O-])ccc3n2C(C)C)CC1	none (no result: NS1 inh, Shiga inhibitor, AmpC inh no detg, CHX counter)
NS(=O)(=O)c1ccc(NC(=S)NC2CC2)cc1	NS1 inh inconclusive
O=C(N/N=C/c1ccc(F)cc1)c1cccc(NC(=O)c2ccc(F)cc2)c1	Shiga inhibitor 99.7, CHX counter 33.7
Cc1c(C(=O)N/N=C/c2cccc(O)c2)nnn1-c1nonc1N	none
CC(CN1CCCCC1)NC(=O)c1cccs1 (stereo not drawn)	none
O=C(NCCc1ccccc1)c1ccc(CSc2nc3cccnc3n2Cc2ccccc2F)cc1	none (no result: NS1 inh, Shiga inhibitor, AmpC inh no detg, CHX counter)
Nc1nonc1-n1nnc(C(=O)N/N=C/C=C/c2ccccc2)c1CSC1=NCCS1	Shiga inhibitor 43.1, CHX counter 16.7
Cc1ccsc1C(=O)N1CCCC(CCC(=O)NCc2ccccc2F)C1 (stereo not drawn)	CHX counter 15
COC(=O)CNC(=O)COC(=O)/C=C/c1ccc2ccccc2n1	Shiga inhibitor 32, CHX counter 20 (no result: NS1 inh)
COc1ccc(C(=O)Nc2ccc3c(c2)OCCO3)cc1S(=O)(=O)N1CCOCC1	none (no result: NS1 inh, Shiga inhibitor, CHX counter)
c1ccc2c(c1)oc1c(Nc3ccc(CN4CCOCC4)cc3)ncnc12	Shiga inhibitor 106, CHX counter 92
Cc1cc(C(=O)N/N=C2\CC(=O)c3ccccc32)c(C)n1-c1ccccc1	Shiga inhibitor 65, CHX counter 35
CCn1cc(C(=O)NCCc2ccccc2)c(=O)c2cc(S(=O)(=O)N3CCc4ccccc4C3)ccc21	none (no result: NS1 inh, Shiga inhibitor, AmpC inh no detg, CHX counter)
COc1ccc(S(=O)(=O)Nc2ccc3c(c2)OCCO3)cc1OC	Shiga inhibitor 65, CHX counter 23
c1ccc(-c2nnc(SCc3cn4ccsc4n3)o2)cc1	Shiga inhibitor 92.8, CHX counter 30.1
COC(=O)CSc1nc(-c2cccs2)ccc1C#N	CHX counter 36, AmpC inh detg inconclusive
COc1cccc(C(=O)Nc2c(C(=O)c3ccc(F)cc3)oc3ccccc23)c1	none (no result: NS1 inh, Shiga inhibitor, AmpC inh no detg, CHX counter)
CCOC(=O)c1c(NC(C)=O)c2c3c(sc2n1Cc1nc(-c2cccc(C)c2)oc1C)CCCC3	none (no result: NS1 inh, Shiga inhibitor, AmpC inh no detg, CHX counter)
O=C(COc1ncnc2ccccc12)c1ccc2c(c1)OCCO2	Shiga inhibitor 132, CHX counter 55
Cc1cc(C)cc(N(CC(=O)NCc2ccco2)C(=O)CCC(=O)Nc2ccccn2)c1	none
CCOC(=O)c1c(C)[nH]c(/C(C)=N/O)c1C	none
Cc1onc(-c2ccncc2)c1C(=O)O	Shiga inhibitor 55, CHX counter 27
O=C(/C=C/c1ccc(O)cc1)c1ccc(NC2=C(N3CCCCC3)C(=O)c3ccccc3C2=O)cc1	Shiga inhibitor 160, CHX counter 59
O=S(=O)(c1cnc[nH]1)N1CCN(c2ccc(F)cc2)CC1	none
CC1=CCC(/C=N\Nc2nnc3c(n2)[nH]c2ccccc23)CC1 (stereo not drawn)	Shiga inhibitor 55, CHX counter 76
CCC1(CC)C(=O)C2=C3C1[C@H](C(=O)OC)C=C(C(=O)OC)C[C@H]3[C@H]1C(=O)N(CC(=O)OC)C(=O)[C@H]1[C@H]2C (stereo partly drawn)	none (no result: NS1 inh, AmpC inh no detg, AmpC inh detg)

High-throughput results from PubChem.
